Measured values from PubChem BioAssay AID1851 (National Center for Advancing Translational Sciences (NCATS), 2009).
Where “and” joins values, the source holds several entries; their conditions need not be identical. Equal values may be shown once. Among all 16,000 compounds or so, about 5,700 (36%) were called active. Inconclusive results (about 24%) are left out. The list shows a part of the results. Values without a mark were called inactive. The call rests on the fitted dose curve; in most records, active means well fitted curve in the direction sought with a large enough effect; inconclusive means small, poorly fitted or top-dose-only effect, or effect the other way; inactive means no such curve, though single readings can be large or run the other way.

What follows are compounds tested against Cytochrome P450 1A2 (Homo sapiens) (UniProt P05177) (assay: Cytochrome panel assay with activity outcomes). Conditions: recombinant CYP, pro-luciferin dealkylation, luminescence, p450-cyp1a2; series mostly up to 57.1 µM; activity, negative = inhibition: at the top concentration.
On the % scale 0 is the no-effect control and ±100 the full control effect.

Sequence of Cytochrome P450 1A2 (Homo sapiens) (P05177 whole entry, looked up): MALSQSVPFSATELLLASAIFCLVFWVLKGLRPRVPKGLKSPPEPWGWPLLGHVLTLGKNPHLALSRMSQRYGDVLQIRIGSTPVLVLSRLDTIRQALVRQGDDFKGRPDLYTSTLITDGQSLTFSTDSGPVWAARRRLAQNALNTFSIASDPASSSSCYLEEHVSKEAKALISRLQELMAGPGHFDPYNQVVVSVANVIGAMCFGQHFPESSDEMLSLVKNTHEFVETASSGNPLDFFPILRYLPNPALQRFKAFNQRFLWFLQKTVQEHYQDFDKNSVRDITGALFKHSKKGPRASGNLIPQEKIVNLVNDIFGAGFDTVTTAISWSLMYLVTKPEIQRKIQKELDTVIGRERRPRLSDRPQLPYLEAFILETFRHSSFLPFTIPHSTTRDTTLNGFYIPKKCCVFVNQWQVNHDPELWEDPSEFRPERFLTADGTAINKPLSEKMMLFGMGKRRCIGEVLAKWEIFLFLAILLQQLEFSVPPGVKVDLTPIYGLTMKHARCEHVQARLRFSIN

SMILES | AC50 | activity, negative = inhibition
NCC(=O)Nc1ccc(Cl)cc1C(=O)c1ccc[nH]1 | 3.16 µM (active) | –
CO[C@H]1OC[C@@]2(C)[C@@H]3C4=C(CN2C(=O)OC(C)(C)C)[C@H](C)[C@H](CO)[C@H](CO)[C@H]4CC[C@H]13 | – | -18.6%
Cc1noc(C)c1C(=O)N1CCC2(CCN(Cc3cc(C(F)(F)F)cc(C(F)(F)F)c3)CC2)CC1 | – | -21.2%
COc1cc(OC)c2cc(-c3ccncc3)cnc2c1 | 0.2 µM (active) | –
N=C1CCC[C@@H]1C(=S)SCCC(N)=O | 3.16 µM (active) | –
NC1=C2NC=N[C@@H]2N(C/C=C\c2ccccc2)C=N1 | – | -12.4% [at 2.29 µM]
C[N+](C)(C)CCCCCCCCCC[N+](C)(C)C | – | -0.146%
c1ccc(CNc2ncncc2-c2ccc3c(c2)OCO3)cc1 | 0.126 µM (active) | –
COc1ccc(-c2nc(-c3ccccc3)c(-c3cc([N+](=O)[O-])ccc3C)[nH]2)cc1O | 14.1 µM (active) | –
N=c1ccn2c(n1)O[C@@H]1[C@@H](O)[C@H](CO)O[C@H]12 | – | -3.76%
C/C(CCN1CCCCc2nc(C)c(C)cc21)=N\O[C@@H](C)CN1CCCCc2nc(C)c(C)cc21 | – | -20.9% [at 11.4 µM]
CC(C)c1nnc(NC(=O)CCC(=O)N2CCN(c3ccccn3)CC2)s1 | – | -0.62%
O=C(CSCc1ccccc1Cl)NN1C(=O)c2ccccc2C1=O | 14.1 µM (active) | –
CCOC(=O)CCc1c(C)nc2ncnn2c1C | – | -15.3%
COc1ccc2[nH]cc(CCNc3ccnc(-c4cccc(NS(C)(=O)=O)c4)n3)c2c1 | 1.58 µM (active) | –
Cc1ccc(Oc2cc(N3CCOCC3)nc(-c3ccccc3)n2)cc1 | 2.51 µM (active) | –
COc1cccc(Sc2cc(N3CCOCC3)nc(-c3ccccc3)n2)c1 | 2.51 µM (active) | –
COCCCNC(=O)CN(c1ccc(OC)cc1)S(=O)(=O)c1ccc(NC(C)=O)cc1 | – | 1.37%
COc1ccc(C(=O)N2CCC3(CC2)CN(c2ccncc2)C3)cc1 | – | -5.39%
CC(C)CNC(=O)CCCc1c[nH]c2ccccc12 | 14.1 µM (active) | –
CCCC(CCC)C(=O)NNc1cc(=O)c2c(=O)n(C)c(=O)n(C)c2[nH]1 | – | -22.7%

SMILES | AC50 | activity, negative = inhibition
O=C(c1cnccn1)N1CCC[C@@]2(CCN(Cc3cc(C(F)(F)F)cc(C(F)(F)F)c3)C2)C1 | – | -0.958%
CCc1cc2c(NCCO)ncnc2s1 | 6.31 µM (active) | –
CN(C)Cc1ccccc1-c1ccc2ncnc(NCc3ccccc3)c2c1 | 15.8 µM (active) | –
CC1=NN(c2ccccc2)C(=O)/C1=C\N1CC(C)OC(C)C1 (configuration not stated) | – | -23.7%
COC(=O)N1CCC2(CCCN(c3ccc(-c4ccccc4)cc3)C2)CC1 | 20 µM (active) | –
O=c1cnc2cnc(Nc3ccccc3)nc2n1CCc1ccccc1 | 3.16 µM (active) | –
CSc1nnc(-c2cc3c(-c4ccccc4)nn(C)c3s2)n1C | 0.501 µM (active) | –
Cc1cccc(/C=N\Nc2cn[nH]c(=O)c2Cl)c1 | 5.01 µM (active) | –
O=[N+]([O-])c1cc(/C=N/O)ccc1SCc1ccccc1 | 0.891 µM (active) | –
CC(=O)OC[C@@H]1O[C@@H](O/N=C2/C[C@@H](O)[C@@H](O)[C@@H]3[C@H]4C(=O)N(c5ccc(F)cc5F)C(=O)[C@@H]4CC[C@@H]23)[C@H](OC(C)=O)[C@H](OC(C)=O)[C@@H]1OC(C)=O | – | 2.88% [at 11.4 µM]
Cc1ccsc1-c1nc(-c2ccccc2)c(-c2ccccc2)[nH]1 | 1.12 µM (active) | –
COc1cc(N2CCOCC2)ncn1 | – | -18.1%
Cc1nc2nc(C)c(CCC(=O)NCCCN3CCN(c4cccc(Cl)c4)CC3)c(C)n2n1 | – | -27.2%
Cc1ccc(NC(=O)/C(=C\c2ccc([N+](=O)[O-])cc2)NC(=O)c2ccccc2)cc1 | – | -11%
CC[C@H](C)N(C)C(=O)c1cc2ccccc2c(-c2ccccc2Cl)n1 | – | 5.49%
Cc1ccc(NC(=S)NCCN2CCOCC2)cc1C | – | -29.3%
O=c1c(-c2ccc(F)cc2)nc2cnc(N3CCNCC3)nc2n1-c1ccccc1 | 10 µM (active) | –
Cc1ccccc1OCCCn1c(=O)sc2ccccc21 | 3.16 µM (active) | –
CCOC(=O)N1CCN(CC(=O)c2ccc3c(c2)CCN3)CC1 | – | -27.8%
O=C(CCCc1ccccc1)N1CCN(c2ccc([N+](=O)[O-])cc2)CC1 | – | -22.5%
O=c1c(-c2ccc(F)cc2)nc2cncnc2n1C1CC1 | 0.158 µM (active) | –

SMILES | AC50 | activity, negative = inhibition
CCOC(=O)c1[nH]c2ccc(OC)cc2c1NC(=O)c1ccc2c(c1)OCO2 | 2.24 µM (active) | –
CCOC(=O)CCN1C(=O)[C@H]2[C@H]3[C@H](O)[C@H](O)C/C(=N/OC[C@@H](O)COCc4ccco4)[C@@H]3CC[C@@H]2C1=O | – | -1.07% [at 11.4 µM]
Cc1ccc(C(=O)NCc2ccc(N3CCN(C(=O)OC(C)(C)C)CC3)cc2)cc1 | – | -2.17%
CCn1c(CCNC(=O)c2ccccc2Cl)n[nH]c1=S | – | -1.57%
Cn1c(-c2sc(=S)n(-c3ccccc3)c2N)nc2ccccc21 | 0.708 µM (active) | –
COc1ccc([C@@H]2CNC(=O)C2)cc1OC1CCCC1 | 3.16 µM (active) and 3.98 µM (active) | –
O=CN1CCN(C[C@H](O)CN2CCCCC2)CC1 | – | -17.6% [at 2.29 µM]
Cc1ccc(CNC(=O)C2CC(c3ccccc3[N+](=O)[O-])=NO2)cc1 (configuration not stated) | 5.01 µM (active) | –
CCCn1nnnc1NC(=O)COc1ccc(Cl)cc1C | 14.1 µM (active) | –
CCCCn1cnc2c(cnn2-c2ccc(F)cc2)c1=O | 3.16 µM (active) | –
Cc1sc2c(c1C)c(=O)n(-c1ccccc1)c1nnc(C)n21 | – | -26.4%
Cc1nc2cc(NC(=O)CSc3nc4c(C)cccc4cc3C#N)ccc2s1 | 2.82 µM (active) | –
OC(COc1ccc(OCC(O)CN2CCCCCC2)cc1)CN1CCCCCC1 (configuration not stated) | – | 4.84%
O=C1C(SCCO)=C(SCCO)C(=O)c2ccccc21 | 0.631 µM (active) | –
O=C(c1ccncc1)N1CCC[C@@]2(CCN(c3ncccn3)C2)C1 | – | -21.1%
Clc1ccc(Cl)c(SCCCN2CCNCC2)c1 | 0.501 µM (active) | –
Nc1ccc(C(=O)N/N=C/c2ccccc2)cc1 | 25.1 µM (active) | –
CC(=O)Nc1ccc(NCN2C(=O)C3C4CCC(C4)C3C2=O)cc1 (configuration not stated) | – | 10.1%
O=C(Nc1nnc(SCc2ccc(Cl)cc2Cl)s1)C1COc2ccccc2O1 (configuration not stated) | – | -14.7%
Cc1ccc(Nc2nc(-c3c(C)nc4ncccn34)cs2)cc1 | 3.16 µM (active) | –
